High-throughput results as filed in PubChem BioAssay.
Sampled rows, rich in hits. Any-hit rate of the full collection: about 2.1%.
B2AR arrestin: qHTS assay of beta-arrestin-biased ligands of beta2-adrenergic receptor | Beta-2 adrenergic receptor (Homo sapiens), P07550 | beta-arrestin recruitment to beta2AR, cell-based reporter | Potency, µM (titrated, usually from 46.1 µM), inactives show top-dose activation, usual class: activators | actives 0.02% (n = 330,000);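 note: potency is the fitted concentration of half-maximal effect; 0% = DMSO controls and full agonism = EC100 isoproterenol or metaproterenol; nearly all actives have a fitted effect of over 65% in size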
ClpP mod: qHTS Assay for Activators of ClpP | purified B. subtilis ClpP, FRET peptide cleavage, 20 min | Potency, µM (titrated, usually from 57.5 µM), without a hit: at the highest dose activity change, negative = active | actives 1.9% (n = 340,000); active = well fitted falling curve with a large enough effect; inconclusive = small, poorly fitted or top-dose-only effect; inactive = no such curve, though single readings can be large or run the other way; note: potency is the fitted concentration of half-maximal effect; the source files actives as falling curves though it sought activators and does not explain the sign; nearly all actives have a fitted effect of over 65% in size
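Buffer: 100 mM Tris/HCl pH8, 100 mM KCl, 0.05% low protease BSA, 2.5% glycerol, 0.01% Tween-20. ClpP 10 microg/mL final; 20 min RT; delta FRET normalized to ADEP and DMSO controls.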
p53 reactivator: qHTS assay for re-activators of p53 using a Luc reporter. actives 0.063% (n = 320,000). H1299 p53-A138V BP100-luciferase reporter, luminescence, 24 h. Potency, µM (doses to about 92.2 µM), inactives show at the top dose activity change, positive = activation, most hits filed as activators; note: potency is the fitted concentration of half-maximal effect; % of control where 0% means no effect; nearly all actives have a fitted effect of over 45% in size
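p53-null H1299 cells stably carrying temperature-sensitive p53-A138V and a BP100-luciferase reporter were pinned with compounds (4-point, 1:5 series) and held 24 hrs at 37 deg C. Luminescence was read 10 min after detection reagent.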
uPA generation: qHTS for Inhibitors of Cell Surface uPA Generation | Potency, µM (top dose mostly 38.3 µM), for the others: at the highest dose activity change, negative = inhibition, actives largely listed as inhibitors | cell surface uPA generation assay, qHTS | AID 540303, 2011 | actives 0.31% (n = 330,000); active = well fitted inhibition curve with a large enough effect; inconclusive = small, poorly fitted or top-dose-only effect; inactive = no such curve, though single readings can be large or run the other way; tested in mouse RAW 264.7 cells; note: potency is the fitted concentration of half-maximal effect; % is set by controls: 0 for no effect and ±100 for the full control effect; nearly all actives have a fitted effect of over 55% in size
Mito fusion yeast: qHTS Assay for Small Molecule Inhibitors of Mitochondrial Division or Activators of Mitochondrial Fusion | S. cerevisiae fusion-defective mutant growth rescue, CellTiterGlo 48 h | Potency, µM (series often up to 46.1 µM), without a hit: at the highest dose growth rescue (activation), most hits filed as activators | actives 0.23% (n = 320,000); note: potency is the fitted concentration of half-maximal effect; % of control where 0% means no effect; nearly all actives have a fitted effect of over 45% in size
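Luminescent cell viability in 1536-well qHTS format served as the measure of rescued growth in ts fusion-mutant S. cerevisiae cultured on non-fermentable YPEG for 48 hours at 37C.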
Giardia killer: Small Molecules that selectively kill Giardia lamblia: qHTS; activity change, % at 7.66 µM, hits read low; actives 0.15% (n = 340,000); Giardia lamblia trophozoite viability; AID 540267, 2011; in the data active = activity change below about -80%; inconclusive = between about -30% and that limit;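 note: parasites exposed to compound for two days anaerobically before the ATP read; % is set by controls: 0 for no effect and ±100 for the full control effect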
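ATP-content bioluminescence gauges trophozoite survival. Cells (100/well) receive compound and incubate anaerobically for 48 hrs at 37 deg C; detection reagent follows for 15-30 min at room temperature.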
ClpP inh valid: qHTS Assay for Activators of ClpP: Hit Validation of Inhibitors. purified B. subtilis ClpP, FRET-FV substrate cleavage, 20 min. actives 40% (n = 470). AID 743245, 2014. shares compounds with ClpP mod. Potency, µM (doses to about 57.5 µM), without a hit: at the top dose activity change, negative = inhibition, most hits filed as inhibitors; note: potency is the fitted concentration of half-maximal effect; % is set by controls: 0 for no effect and ±100 for the full control effect; nearly all actives have a fitted effect of over 70% in size
* = called active by the depositor; ? = inconclusive; nt = not tested or not shown. Unless noted, calls come from the whole dose curve; as a rule, active = well fitted curve in the direction sought with a large enough effect; inconclusive = small, poorly fitted or top-dose-only effect, or another doubt; inactive = no such curve, though single readings can be large; an effect the other way counts as inactive or inconclusive.

SMILES	B2AR arrestin	ClpP mod	p53 reactivator	uPA generation	Mito fusion yeast	Giardia killer	others
COc1cccc(-c2sc3ccccc3c2-c2ccc(OCCN3CCOCC3)cc2)c1	0%	32µM*	-6%	-11%	nt	13
CC(C)CCn1c(N)c(C(=O)NCc2cccs2)c2nc3ccccc3nc21	1%	14µM*	-25%	nt	0%	11
Cc1cccc(N2C(=O)NC(=O)/C(=C\C=C\c3ccco3)C2=O)c1	11%	0%	-12%	10µM*	1%	1
C[C@]12c3[nH]c4ccc(Cl)cc4c3CCN1C(=O)[C@@H](CC(=O)NCc1ccco1)C[C@@H]2C(=O)N1CCCCC1	1%	1%	-10%	?	nt	5
CN(Cc1cccc(-c2ccncc2)c1)C(=O)Oc1ccccc1Cc1ccccc1	nt	0%	nt	nt	nt	nt
CCOC(=O)CCCc1cc[c]([Sb](=[O])([OH])[OH])cc1	nt	-3%	nt	nt	nt	-11
Nc1c(C(=O)NCc2ccco2)c2nc3ccccc3nc2n1CCN1CCCCC1	0%	-20%	-4%	?	-22%	6
CC(C)OCCCNC(=O)c1c(N)n(Cc2cccs2)c2nc3ccccc3nc12	-1%	10µM*	-22%	11%	?	-6
COc1cccc(NC(=O)c2cccn(Cc3ccccc3C)c2=O)c1	nt	-9%	nt	nt	nt	nt
O=C(NCCCN1CC1)Nc1cccc2ccccc12	nt	25µM*	nt	-1%	nt	2
Cc1ccc(Cl)cc1NC(=O)N(Cc1ccc2c(c1)OCO2)C1CCN(Cc2ccccc2)CC1	nt	-2%	nt	nt	nt	nt
C=CCn1c(O)c(C(CC)=Nc2ccc(C(=O)O)cc2)c(=O)[nH]c1=O	0%	nt	2%	0%	-1%	-6
CN1CC=C2C(C#N)=C(N)C(C#N)(C#N)C(c3ccncc3)C2C1 (configuration not stated)	0%	28µM*	-6%	-1%	-2%	-20
CCCCn1c(O)c(C(CC)=Nc2ccc(C(=O)O)cc2)c(=O)[nH]c1=O	1%	2.5µM*	8%	6%	4%	5
Cc1ccc(CNC(=O)c2ccc(Nc3nc4ccccc4n4nnnc34)cc2)cc1	nt	130%	nt	nt	nt	nt	ClpP inh valid=2.7µM*
COC(=O)C1=C(c2cccc(OCc3ccccc3)c2)C[C@@H]2CC[C@H]1N2C(=O)NCc1ccccc1OC	3%	-3%	-10%	14µM*	?	16
Cc1ccc(CNc2cc(C)nc3nc(-c4ccc(C)cc4)nn23)cc1	nt	37%	nt	nt	nt	nt
C[C@]12CC[C@H](O)C[C@H]1CCC1C2CC[C@]2(C)[C@@H](c3ccc(=O)oc3)C[C@H]3O[C@]132 (some centres not stated)	nt	0%	nt	nt	nt	nt
O=C(Cn1c(=O)oc2ccccc21)N1CCCC1	0%	-3%	-1%	2%	?	11
CCOC(=O)c1c(NS(=O)(=O)c2ccccc2)n(CCCOC)c2nc3ccccc3nc12	0%	28µM*	-10%	-1%	2%	10
COC(=O)C1=C(c2ccc(-c3ccccc3)c(F)c2)C[C@@H]2CC[C@H]1N2C(=O)NCC1CC1	10%	?	10%	?	20µM*	3
Cc1cccc(CN2CCc3nc(N4CCN(c5ccccn5)CC4)ncc3C2)c1	nt	55%	nt	nt	nt	nt
Cc1ccccc1NC(=O)NCCN1CC1	0%	-1%	14%	3%	9%	2
C=CCn1c(O)c(C(C)=NCCCN(C)C)c(=O)[nH]c1=O	-1%	14µM*	0%	9%	-1%	-5
CC(C)c1oc(=O)cc2c1[C@@H](O)[C@H]1OC(=O)[C@@]3(C)CC[C@@H](O)[C@@]2(C)C13 (some centres not stated)	0%	1%	2%	?	-4%	-20
SMILES	B2AR arrestin	ClpP mod	p53 reactivator	uPA generation	Mito fusion yeast	Giardia killer	others
O=C(NCCc1ccc(Cl)cc1)c1ccc(Nc2nc3ccccc3n3nnnc23)cc1	nt	119%	nt	nt	nt	nt	ClpP inh valid=22µM*
Oc1ccccc1-[n+]1c(-c2ccccc2)cc(-c2ccccc2)cc1-c1ccccc1	-1%	2%	-6%	?	5%	-12
O=c1c2ccccc2[se]n1-c1ccccc1	-2%	-1%	1%	?	0.46µM*	-19
CC(C)c1oc(=O)cc2c1[C@@H](O)[C@H]1OC(=O)[C@@]3(C)C[C@@H](O)[C@@H](O)[C@@]2(C)C13 (some centres not stated)	-2%	-1%	-2%	2.2µM*	5%	6
CCCCC(=O)Nc1c(C(=O)N2CCN(c3ccccc3F)CC2)oc2ccccc12	nt	1.3µM*	nt	nt	nt	nt	ClpP inh valid=-2%
COc1ccc(C[C@H]2CN3C(=NC[C@@H]3Cc3ccc(O)cc3)N2C[C@H](C)NC(=O)c2ccc(C)c(Br)c2)cc1	10%	-4%	4%	?	-1%	-24
C[C@@H]1CNC(=O)c2c(C(=O)Nc3cccc(Cl)c3)ncn21	nt	3%	nt	nt	nt	nt
C=C(C)[C@H]1Cc2c(ccc3c2O[C@@H]2COc4cc(OC)c(OC)cc4[C@@H]2C3=O)O1	nt	nt	nt	nt	18µM*	nt
c1ccc(CN2CCC(Nc3nc(-c4cccs4)nc4ccccc34)CC2)cc1	0%	?	1%	?	?	8
COc1ccccc1NC(=O)c1oc2ccccc2c1NC(=O)COc1cccc(C)c1	nt	18%	nt	nt	nt	nt
Nc1cccc2cccc([N+](=O)[O-])c12	nt	16µM*	nt	-4%	nt	38
CCN1C[C@@]2(COC)C3[C@@H](OC)C4[C@@H]1C3([C@@H]1C[C@]3(O)[C@H](OC(=O)c5ccccc5)[C@@H]1[C@]4(OC(C)=O)[C@@H](O)[C@@H]3OC)[C@H](OC)C[C@H]2O	nt	nt	nt	nt	7%	nt
Cc1ccccc1-c1nc(CN2C(=O)CN=C(c3ccccc3)c3ccccc32)c(C)o1	nt	2%	nt	nt	nt	nt
Cc1ccc(N2C(=O)NC(=O)/C(=C\C=C\c3ccco3)C2=O)cc1	-1%	0%	-11%	7.9µM*	-2%	-2
Cc1cc(N(CCCl)CCCl)ccc1C=NNC(=O)Cc1cc(=O)oc2cc(O)ccc12	nt	28µM*	nt	-14%	nt	-10
CS(=O)(=O)c1ccc2nc(NC(=O)c3ccccc3Br)sc2c1	0%	-6%	nt	?	-7%	6
CCCCNC(=O)c1c(N)n(CCCOC)c2nc3ccccc3nc12	0%	25µM*	-5%	nt	?	-14
CNc1ccc2oc(C[C@H]3O[C@@]4(CC[C@H]3C)O[C@H]([C@H](C)C(=O)c3ccc[nH]3)[C@H](C)C[C@H]4C)nc2c1C(=O)O	0%	5%	1%	?	?	-4	ClpP inh valid=27µM*
O=C(NCCc1ccccc1)[C@@H]1CC=C[C@@H]2CCN(Cc3ccc(Cl)c(Cl)c3)C(=O)[C@@H]21	nt	2%	nt	?	nt	-22
